# Inconclusive results are not listed. Where a call stands in place of a potency, no number is given. The source made the active and inactive calls. Unless noted, calls come from the whole dose curve; as a rule, active = well fitted curve in the direction sought with a large enough effect; inconclusive = small, poorly fitted or top-dose-only effect, or another doubt; inactive = no such curve, though single readings can be large; an effect the other way counts as inactive or inconclusive.
# Key:
# [1] = test system: Zika virus NS2B-NS3 protease; test: Primary screen GU AMC qHTS for Zika virus inhibitors (AID 1347154); note: nearly all actives have a fitted effect of over 70% in size
# Method in brief: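 Unlinked Zika NS2B hydrophilic domain/NS3 protease domain noncovalent complex (25 nM final) in 10 mM Tris-HCl pH 8.0, 0.01% Tween 20, with AMC peptide substrate. Fluorescence (ex 340, em 450 nm) change over 15 min, room temperature; percent inhibition fitted to 4-parameter Hill equation.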
# [2] = qHTS to identify inhibitors of the type 1 interferon - major histocompatibility complex class I in skeletal muscle: primary screen against the NCATS Mechanism Interrogation Plate v5.0 (MIPE) Libary (AID 1347411); note: nearly all actives have a fitted effect of over 65% in size
# Method in brief: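 Cells were genome-edited human myoblasts carrying a HiBit tag on endogenous HLA-B. They were treated with IFN-beta (4.0 ng/ml) and titrated compounds (top 46 uM) for 24 hrs before lytic HiBiT detection.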
# [3] = Primary qHTS for small molecule stabilizers of the endoplasmic reticulum resident proteome: Secreted ER Calcium Modulated Protein (SERCaMP) assay (AID 1508630)
# Method in brief: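 GLuc-SERCaMP-expressing SH-SY5Y cells, pretreated 16 h with compound, are challenged with thapsigargin to empty ER calcium stores; after 4 h, coelenterazine is added directly to the medium and luminescence is imaged.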
# [4] = biological target: Cytochrome P450 2D6 (Homo sapiens) (UniProt P10635); test: Cytochrome P450 family 2 subfamily D member 6 (CYP2D6) small molecule antagonists: luciferase biochemical (cell-free) qHTS assay (AID 1645840; active = well fitted curve in the direction sought with a large enough effect in the repeat runs; an effect the other way counts as inactive or inconclusive; note: potency is the fitted concentration of half-maximal effect; nearly all actives have a fitted effect of over 55% in size)
# Cytochrome P450 2D6 (Homo sapiens), sequence (P10635 whole entry, looked up): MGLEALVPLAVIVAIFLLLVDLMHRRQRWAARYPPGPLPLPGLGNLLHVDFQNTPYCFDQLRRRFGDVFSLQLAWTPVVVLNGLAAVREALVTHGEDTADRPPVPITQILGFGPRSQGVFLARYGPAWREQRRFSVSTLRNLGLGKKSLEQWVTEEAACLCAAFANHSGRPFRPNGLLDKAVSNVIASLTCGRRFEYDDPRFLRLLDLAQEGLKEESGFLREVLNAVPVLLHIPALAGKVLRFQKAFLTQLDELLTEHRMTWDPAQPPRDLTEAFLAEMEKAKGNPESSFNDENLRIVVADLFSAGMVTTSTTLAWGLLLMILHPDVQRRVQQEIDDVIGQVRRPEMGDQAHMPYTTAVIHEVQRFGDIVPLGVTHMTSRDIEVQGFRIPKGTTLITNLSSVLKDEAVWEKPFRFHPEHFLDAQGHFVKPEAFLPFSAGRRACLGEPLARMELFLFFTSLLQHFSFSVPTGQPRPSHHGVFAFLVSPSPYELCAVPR
# Method in brief: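 P450-Glo luminescent screen: recombinant CYP2D6 enzyme–proluciferin substrate mix preincubated with compound 10 min at room temperature, then NADPH regeneration added for 1 h at room temperature. Detection reagent added for 20 min; luciferin light read as relative luminescence units.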
# [5] = biological target: Cytochrome P450 2C9 (Homo sapiens) (UniProt P11712); test: Cytochrome P450 family 2 subfamily C member 9 (CYP2C9) small molecule antagonists: luciferase biochemical (cell-free) qHTS assay (AID 1645842; active = well fitted curve in the direction sought with a large enough effect in the repeat runs; an effect the other way counts as inactive or inconclusive; note: potency is the fitted concentration of half-maximal effect; nearly all actives have a fitted effect of over 55% in size)
# Cytochrome P450 2C9 (Homo sapiens), sequence (P11712 whole entry, looked up): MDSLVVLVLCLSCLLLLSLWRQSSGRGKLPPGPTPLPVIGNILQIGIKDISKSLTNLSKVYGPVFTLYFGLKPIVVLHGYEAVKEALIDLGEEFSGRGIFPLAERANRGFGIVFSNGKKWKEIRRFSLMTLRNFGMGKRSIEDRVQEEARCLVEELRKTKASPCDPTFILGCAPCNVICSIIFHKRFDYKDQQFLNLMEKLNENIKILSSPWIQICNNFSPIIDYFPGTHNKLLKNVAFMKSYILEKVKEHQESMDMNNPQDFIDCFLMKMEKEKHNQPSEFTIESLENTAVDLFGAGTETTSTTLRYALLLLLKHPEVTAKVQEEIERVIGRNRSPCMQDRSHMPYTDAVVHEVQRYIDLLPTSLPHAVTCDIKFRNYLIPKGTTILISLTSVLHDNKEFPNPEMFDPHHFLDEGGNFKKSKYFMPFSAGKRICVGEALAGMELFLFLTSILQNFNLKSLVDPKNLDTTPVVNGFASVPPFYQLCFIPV
# Method in brief: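 Luminescence, after 20 min with luciferin detection reagent, reflected CYP2C9 turnover during a 1 h NADPH-driven reaction at 37C. Enzyme-substrate mix contained 0.4% bovine serum albumin and was preincubated with compound 10 min at room temperature.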
# [6] = biological target: Glutathione peroxidase 1 (Homo sapiens) (UniProt P07203); test: Primary qHTS Assay for Inhibitors of Recombinant Selenoprotein Glutathione Peroxidase 1 (GPX1) (AID 1845191); note: nearly all actives have a fitted effect of over 65% in size
# Glutathione peroxidase 1 (Homo sapiens), sequence (P07203 whole entry, looked up): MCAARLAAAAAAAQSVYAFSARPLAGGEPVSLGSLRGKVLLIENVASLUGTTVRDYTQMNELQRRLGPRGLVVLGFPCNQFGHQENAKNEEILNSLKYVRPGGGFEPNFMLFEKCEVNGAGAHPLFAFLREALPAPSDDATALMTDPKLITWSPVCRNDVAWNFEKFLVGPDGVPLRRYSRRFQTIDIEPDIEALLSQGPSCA
# Method in brief: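 Recombinant GPX1 (10 nM final) was preincubated with compound for 30 min at room temperature, then reacted with 1 mM GSH, 0.5 mM CHP, 0.5 mM NADPH and 100 nM glutathione reductase; NADPH fluorescence (340/450 nm) was read at 0 and 15 min.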
# [7] = biological target: Phospholipid hydroperoxide glutathione peroxidase GPX4 (Homo sapiens) (UniProt P36969); test: Primary qHTS Assay for Inhibitors of Recombinant Selenoprotein Glutathione Peroxidase 4 (GPX4) (AID 1845192); conditions: outcome: dose series up to 50 µM unless noted; note: series mostly up to about 50 µM; nearly all actives have a fitted effect of over 65% in size
# Phospholipid hydroperoxide glutathione peroxidase GPX4 (Homo sapiens), sequence (P36969 whole entry, looked up): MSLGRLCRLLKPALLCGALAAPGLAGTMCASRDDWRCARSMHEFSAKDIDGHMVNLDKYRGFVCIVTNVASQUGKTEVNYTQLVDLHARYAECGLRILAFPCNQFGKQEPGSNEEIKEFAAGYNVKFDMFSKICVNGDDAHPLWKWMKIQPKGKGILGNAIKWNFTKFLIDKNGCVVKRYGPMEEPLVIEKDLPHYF
# Method in brief: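 GR-coupled readout: 100 nM GR, 1 mM GSH, 0.5 mM NADPH; NADPH fluorescence (ex 340/em 450 nm) read at t=0 and after 15 min RT. GPX4 200 nM, preincubated 30 min with compound; substrate 0.5 mM CHP.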
# [8] = qHTS drug screen for cell cycle checkpoint inhibitors in PARPi-resistant BRCA-mutant ovarian cancer cell lines. (AID 1963452; calls by dose curve); conditions: PEO1/OlaR viability, CellTiter-Glo luminescence, 96 h, stronger effect = lower value
# Method in brief: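 PEO1, PEO4 and PEO1/OlaR ovarian cancer cells, 600 per well, exposed 96 h at 37C to a dilution series. Viability read by CellTiter-Glo luminescence, normalized to DMSO and empty wells; activity summarized as Z-AUC.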
# [9] = Primary qHTS for inhibitors of nuclear receptor binding SET domain protein 2 (NSD2) in an isogenic RCH-ACV NSD2 p.E1099K mutant (9B) (AID 1645876); note: nearly all actives have a fitted effect of over 70% in size; note: potency is the fitted concentration of half-maximal effect
# [10] = biological target: Estrogen receptor (Homo sapiens) (UniProt P03372); test: qHTS assay for small molecule antagonists of estrogen receptor alpha signaling (AID 588513; active = well fitted curve in the direction sought with a large enough effect in the signal ratio, with a control signal flat, not every such curve was filed as active; the % refers to the signal ratio; note: potency is the fitted concentration of half-maximal effect)
# Estrogen receptor (Homo sapiens), sequence (P03372 whole entry, looked up): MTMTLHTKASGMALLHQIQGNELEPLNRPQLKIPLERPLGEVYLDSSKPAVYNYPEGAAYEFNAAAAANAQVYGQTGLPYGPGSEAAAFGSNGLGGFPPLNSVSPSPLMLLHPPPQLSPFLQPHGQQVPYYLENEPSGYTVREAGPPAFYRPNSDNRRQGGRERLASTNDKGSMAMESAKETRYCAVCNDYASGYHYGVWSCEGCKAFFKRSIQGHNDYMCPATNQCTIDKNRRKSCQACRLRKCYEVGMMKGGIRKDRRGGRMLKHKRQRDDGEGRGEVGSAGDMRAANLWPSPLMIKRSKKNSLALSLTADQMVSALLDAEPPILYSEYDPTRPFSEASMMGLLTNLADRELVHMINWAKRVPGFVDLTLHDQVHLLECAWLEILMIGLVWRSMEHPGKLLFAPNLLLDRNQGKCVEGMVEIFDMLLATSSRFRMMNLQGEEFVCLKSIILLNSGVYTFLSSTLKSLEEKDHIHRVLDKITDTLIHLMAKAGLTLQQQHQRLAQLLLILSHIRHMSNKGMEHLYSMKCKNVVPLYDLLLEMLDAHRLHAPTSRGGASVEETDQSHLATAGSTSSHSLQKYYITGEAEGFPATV
# Method in brief: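 ER-alpha-UAS-bla GripTite HEK 293 cells in medium with 2% charcoal/dextran-treated FBS were preincubated 4 h at 37 C, dosed with compound (1:2 titration), stimulated with 0.5nM 17-beta-estradiol for 18 h, then read by CCF4 beta-lactamase fluorescence.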
# [11] = biological target: Estrogen receptor (Homo sapiens) (UniProt P03372); test: qHTS assay for small molecule agonists of estrogen receptor alpha signaling (AID 588514; calls by dose curve; note: nearly all actives have a fitted effect of over 70% in size)
# Method in brief: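 Reporter-gene assay. […] controls beta-lactamase in HEK 293 GripTite cells; after 18 hrs with compound, CCF4 substrate is added for 2 hrs and fluorescence is read.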
# [12] = biological target: Androgen receptor (Homo sapiens) (UniProt P10275); test: qHTS assay for small molecule agonists of androgen receptor signaling (AID 588515; active = well fitted curve in the direction sought with a large enough effect in the signal ratio, with a control signal flat; the % refers to the signal ratio); conditions: AR-UAS-bla HEK293, beta-lactamase ratio, agonist 16 h; stronger effect = higher value
# Androgen receptor (Homo sapiens), sequence (P10275 whole entry, looked up): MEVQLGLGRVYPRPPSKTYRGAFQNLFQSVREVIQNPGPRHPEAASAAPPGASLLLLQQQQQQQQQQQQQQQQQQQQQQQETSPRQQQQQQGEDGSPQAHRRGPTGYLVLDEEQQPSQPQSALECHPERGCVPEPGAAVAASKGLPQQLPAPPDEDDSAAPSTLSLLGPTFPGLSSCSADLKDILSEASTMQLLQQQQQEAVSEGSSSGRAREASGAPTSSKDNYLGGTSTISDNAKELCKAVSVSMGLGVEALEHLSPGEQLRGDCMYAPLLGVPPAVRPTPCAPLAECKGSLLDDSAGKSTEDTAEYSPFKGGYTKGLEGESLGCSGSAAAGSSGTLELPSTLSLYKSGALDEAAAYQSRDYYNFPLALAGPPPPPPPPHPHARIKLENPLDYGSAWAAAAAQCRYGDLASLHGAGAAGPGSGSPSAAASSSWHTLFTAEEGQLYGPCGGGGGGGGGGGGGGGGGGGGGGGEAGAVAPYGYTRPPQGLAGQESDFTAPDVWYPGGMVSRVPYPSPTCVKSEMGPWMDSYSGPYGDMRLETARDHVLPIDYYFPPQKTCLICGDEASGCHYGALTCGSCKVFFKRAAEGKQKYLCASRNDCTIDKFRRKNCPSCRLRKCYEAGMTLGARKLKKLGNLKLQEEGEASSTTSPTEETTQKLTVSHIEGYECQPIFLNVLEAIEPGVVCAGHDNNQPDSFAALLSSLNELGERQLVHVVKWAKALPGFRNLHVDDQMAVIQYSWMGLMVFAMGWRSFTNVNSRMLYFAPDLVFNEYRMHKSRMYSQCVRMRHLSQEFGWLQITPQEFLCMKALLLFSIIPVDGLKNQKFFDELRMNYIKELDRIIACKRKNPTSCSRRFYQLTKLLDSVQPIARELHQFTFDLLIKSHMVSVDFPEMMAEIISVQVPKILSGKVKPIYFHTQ
# Method in brief: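 EC50 and efficacy came from Hill fits of titrations (up to 92 uM) normalized to 30 nM R1881 as 100% and DMSO as 0%. Compound exposure was 16 h at 37 C on AR-UAS-bla HEK293 cells, with a 405/460/530 nm CCF4 fluorescence read.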
# [13] = biological target: Glucocorticoid receptor (Homo sapiens) (UniProt P04150); test: qHTS assay for small molecule agonists of glucocorticoid receptor signaling (AID 588532; active = well fitted curve in the direction sought with a large enough effect in the signal ratio, with a control signal flat; the % refers to the signal ratio); conditions: HeLa MMTV-bla, beta-lactamase ratio, agonist, 18 h; stronger effect = higher value; percent of dexamethasone control, DMSO zero
# Glucocorticoid receptor (Homo sapiens), sequence (P04150 whole entry, looked up): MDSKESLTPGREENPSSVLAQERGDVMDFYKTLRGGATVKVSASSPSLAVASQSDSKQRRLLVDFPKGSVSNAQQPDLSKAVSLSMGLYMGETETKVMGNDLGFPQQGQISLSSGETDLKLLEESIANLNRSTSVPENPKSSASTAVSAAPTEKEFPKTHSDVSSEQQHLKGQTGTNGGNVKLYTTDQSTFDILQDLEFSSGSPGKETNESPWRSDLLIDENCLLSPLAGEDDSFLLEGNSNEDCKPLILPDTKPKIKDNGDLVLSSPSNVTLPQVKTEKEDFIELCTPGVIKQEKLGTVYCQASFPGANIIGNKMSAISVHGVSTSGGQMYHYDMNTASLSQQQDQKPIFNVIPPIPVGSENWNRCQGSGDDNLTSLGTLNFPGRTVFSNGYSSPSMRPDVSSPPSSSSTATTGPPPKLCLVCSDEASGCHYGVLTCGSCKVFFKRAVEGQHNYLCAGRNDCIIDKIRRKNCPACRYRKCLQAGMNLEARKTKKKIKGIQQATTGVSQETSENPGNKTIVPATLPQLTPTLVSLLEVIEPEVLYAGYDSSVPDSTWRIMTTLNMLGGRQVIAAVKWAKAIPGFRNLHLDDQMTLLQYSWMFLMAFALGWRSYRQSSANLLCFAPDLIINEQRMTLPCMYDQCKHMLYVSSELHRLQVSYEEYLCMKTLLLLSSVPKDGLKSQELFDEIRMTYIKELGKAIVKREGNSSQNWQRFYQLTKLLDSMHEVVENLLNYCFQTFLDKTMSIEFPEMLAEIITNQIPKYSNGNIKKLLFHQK
# Method in brief: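 Stimulation of a glucocorticoid response element-driven beta-lactamase gene was measured in HeLa cells. Responses were scaled between DMSO basal and 0.1 uM dexamethasone, then fitted for half-maximal stimulation.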
# [14] = biological target: Glucocorticoid receptor (Homo sapiens) (UniProt P04150); test: qHTS assay for small molecule antagonists of glucocorticoid receptor signaling (AID 588533; active = well fitted inhibition curve with a large enough effect in the signal ratio, with a control signal flat, not every such curve was filed as active; the % refers to the signal ratio;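 note: cells stimulated with 2 nM dexamethasone as agonist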)
# Method in brief: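 Antagonist-mode qHTS: compound titrations added to GRE-bla HeLa cells, then dexamethasone 2 nM final; 18 h, 37 C. CCF4 FRET fluorescence normalized to dexamethasone and DMSO; IC50 from Hill fit.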
# [15] = biological target: Peroxisome proliferator-activated receptor gamma (Homo sapiens) (UniProt P37231); test: qHTS assay for small molecule agonists of peroxisome proliferator-activated receptor gamma signaling (AID 588536; active = well fitted curve in the direction sought with a large enough effect in the signal ratio, with a control signal flat, not every such curve was filed as active; the % refers to the signal ratio)
# Peroxisome proliferator-activated receptor gamma (Homo sapiens), sequence (P37231 whole entry, looked up): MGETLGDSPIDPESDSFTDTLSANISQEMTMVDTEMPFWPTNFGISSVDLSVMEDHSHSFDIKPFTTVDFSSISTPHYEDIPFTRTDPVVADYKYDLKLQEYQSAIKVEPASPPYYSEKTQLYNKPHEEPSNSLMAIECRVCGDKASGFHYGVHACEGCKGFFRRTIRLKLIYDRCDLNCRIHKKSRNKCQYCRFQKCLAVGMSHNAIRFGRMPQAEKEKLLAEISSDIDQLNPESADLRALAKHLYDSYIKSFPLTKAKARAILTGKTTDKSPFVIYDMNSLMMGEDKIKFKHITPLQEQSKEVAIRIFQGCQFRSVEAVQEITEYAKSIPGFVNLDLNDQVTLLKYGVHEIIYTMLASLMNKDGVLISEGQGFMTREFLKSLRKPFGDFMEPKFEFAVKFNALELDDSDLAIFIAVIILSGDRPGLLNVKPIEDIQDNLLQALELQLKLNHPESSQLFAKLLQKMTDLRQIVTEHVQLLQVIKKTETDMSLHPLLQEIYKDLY
# Method in brief: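 PPAR-gamma-UAS-bla HEK293 cells in medium with 1% charcoal/dextran-treated FBS were exposed to compounds for 16 h at 37 C. Beta-lactamase activity was read with CCF4 substrate (405 nm excitation, 460/530 nm emission).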
# [16] = biological target: Vitamin D3 receptor (Homo sapiens) (UniProt P11473); test: qHTS assay for small molecule agonists of vitamin D receptor signaling (AID 588543; calls by dose curve)
# Vitamin D3 receptor (Homo sapiens), sequence (P11473 whole entry, looked up): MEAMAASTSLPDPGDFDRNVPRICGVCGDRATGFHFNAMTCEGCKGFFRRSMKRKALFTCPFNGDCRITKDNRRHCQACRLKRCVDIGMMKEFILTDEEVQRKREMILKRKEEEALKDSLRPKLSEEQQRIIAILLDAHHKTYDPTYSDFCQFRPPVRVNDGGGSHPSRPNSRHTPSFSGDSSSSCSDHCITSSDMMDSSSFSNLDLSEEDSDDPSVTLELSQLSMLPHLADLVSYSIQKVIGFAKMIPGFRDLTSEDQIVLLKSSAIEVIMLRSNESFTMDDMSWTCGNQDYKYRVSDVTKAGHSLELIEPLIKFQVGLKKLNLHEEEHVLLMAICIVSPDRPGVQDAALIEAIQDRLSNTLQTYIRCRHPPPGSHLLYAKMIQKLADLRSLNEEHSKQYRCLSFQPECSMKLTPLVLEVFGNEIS
# Method in brief: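 GeneBLAzer VDR-UAS-bla HEK293T cells in 2% charcoal-stripped FBS medium were dosed with compound titrations for 16 h at 37 °C; CCF4 β-lactamase readout (405 nm ex, 460/530 nm em). EC50 and efficacy from Hill fits, normalized to 50 nM calcitriol (100%) and DMSO (0%).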
# [17] = qHTS assay for small molecule agonists of the antioxidant response element (ARE) signaling pathway (AID 651741; active = well fitted activation curve with a large enough effect in the signal ratio; the % refers to the signal ratio; note: potency is the fitted concentration of half-maximal effect)
# Method in brief: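 ARE-bla HepG2 cells (beta-lactamase reporter under ARE control) were plated at 2,000 cells/well, preincubated 5 h at 37 C/5% CO2, then treated with DMSO-dissolved compounds for 16 h at 37 C; LiveBLAzer B/G FRET substrate added, fluorescence read after 2 h at room temperature.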
# [18] = qHTS assay for environmental chemicals that activate the Aryl hydrocarbon Receptor (AhR) signaling pathway (AID 651777); conditions: 1A2-DRE human hepatoma cells, luciferase, 24 h; stronger effect = higher value; note: nearly all actives have a fitted effect of over 15% in size
# Method in brief: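 Stable CYP1A2 promoter/DRE-luciferase human hepatoma line treated 24 hr; One-Glo luminescence, 30 min RT.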
# [19] = qHTS assay for cell viability of HEK293 cells (AID 743288); conditions: ATP luminescence (CellTiter-Glo), 18 h; max response: stronger effect = lower value; note: potency is the fitted concentration of half-maximal effect; nearly all actives have a fitted effect of over 50% in size
# Method in brief: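 Parental HEK293 cells were seeded at 2,000 cells/well, rested at least 5 h at 37 C, then exposed to compounds in DMSO for 18 h at 37 C. Viability was read as ATP-dependent luciferase luminescence after 30 min at room temperature.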
# [20] = Primary qHTS for inhibitors of nuclear receptor binding SET domain protein 2 (NSD2) in an RCH-ACV wild type WT cells (2C) (AID 1645877); note: nearly all actives have a fitted effect of over 70% in size
# [21] = biological target: Nuclear receptor subfamily 1 group I member 2 (Rattus norvegicus) (UniProt Q9R1A7); test: qHTS assay for small molecule activators of the rat pregnane X receptor (rPXR) signaling pathway (AID 651751; call rule not given here); conditions: rPXR reporter cells, luciferase (One-Glo), 24 h
# [22] = measured here: PEO1 parental Z-AUC
compound,measurement,setting,value
CC[C@@H](C)[C@H](NS(=O)(=O)c1cccc2ccccc12)C(=O)N[C@H](C=O)Cc1c[nH]c2ccccc12,Potency,[1],inactive
CC(Sc1nc2ccccc2[nH]1)C(=O)NN=Cc1cc(Br)ccc1O (configuration not stated),"activity change, negative = inhibition",[1],1.61% [at 6.83 µM] (inactive)
CCCCC/C=C\C[C@@H](O)/C=C/C=C/C=C\[C@@H](O)CCCC(=O)O,"activity change, negative = inhibition",[1],25.7% [at 0.59 µM] (inactive)
CN(CCc1ccc(Cl)c(Cl)c1)CC(O)COc1ccc(NS(C)(=O)=O)cc1 (configuration not stated),Potency,[1],inactive
O=C(NCCCN1CCCCCC1)C(c1ccccc1)C1CCCCC1 (configuration not stated),Potency,[1],inactive
CC#CC(=O)Nc1cc2c(Nc3ccc(F)c(Cl)c3)ncnc2cn1,Potency,[1],inactive
CC12CCC3C(CCC4CC(O)CCC43C)C1CC=C2c1ccccc1 (configuration not stated),Potency,[1],inactive
CCCC(=O)NCCc1c(I)[nH]c2ccc(OC)cc12,Potency,[1],inactive
COc1ccc(CCCn2ncc3c2nc(N)n2nc(-c4ccco4)nc32)cc1,Potency,[1],inactive
O=C(NCCCCCCNC(=O)ON=C1CCCCC1)ON=C1CCCCC1,Potency,[1],inactive
CCCCn1c(=O)c2[nH]c(C34CC5CC(CC3C5)C4)nc2n(CCCO)c1=O,Potency,[1],inactive
CCCCCCCCC#CCC#CCC#CCCCC(=O)O,"activity change, negative = inhibition",[1],19.3% [at 6.83 µM] (inactive)
S=C(NCCCc1cnc[nH]1)NCCCN(Cc1ccc(Cl)c(Cl)c1)c1ccc(Br)cn1,Potency,[1],inactive
COc1cccc(OC)c1-c1cc(C(=O)NC2(C(=O)O)C3CC4CC(C3)CC2C4)nn1-c1ccc(C(=O)N(C)CCCN(C)C)cc1C(C)C (configuration not stated),Potency,[1],inactive
CCCNC(=O)[C@H]1O[C@@H]1C(=O)N[C@H](C(=O)N1CCC[C@H]1C(=O)OC)[C@@H](C)CC,Potency,[1],inactive
Nc1ncnc2c1ncn2C1C[C@H](O)[C@@H](CO)O1 (some centres not stated),Potency,[1],inactive
Nc1ncnc2c1ncn2[C@@H]1O[C@H](COP(=O)(O)OP(=O)(O)CP(=O)(O)O)[C@@H](O)[C@H]1O,Potency,[1],inactive
O=c1[nH]cnc2c1ncn2C1O[C@H](CO)[C@@H](O)[C@H]1O (some centres not stated),Potency,[1],inactive
CSc1ccc([C@H]2CN3CCC[C@H]3c3ccccc32)cc1,Potency,[1],inactive
O=C(O)c1cc(Oc2ccc([N+](=O)[O-])cc2)cc(Oc2ccc([N+](=O)[O-])cc2)c1,Potency,[1],inactive
C[C@H](CCC(=O)NCC(=O)O)C1CC[C@H]2C3CC[C@@H]4C[C@H](O)CC[C@]4(C)C3C[C@H](O)[C@]12C (some centres not stated),Potency,[1],inactive
CCCCC/C=C\C\C=C/C=C/C=C/[C@@H](SC[C@H](N)C(=O)NCC(=O)O)[C@@H](O)CCCC(=O)O,"activity change, negative = inhibition",[1],13.3% [at 0.59 µM] (inactive)
Cn1cnnc1Sc1c([N+](=O)[O-])ncn1C,Potency,[1],inactive
CCCCC[C@H](O)/C=C/[C@@H]1[C@H]2C/C(=C/CCCC(=O)O)C[C@H]2C[C@H]1O,Potency,[1],inactive
N#C/C(=C(/N)Sc1ccc(N)cc1)c1ccccc1C(F)(F)F,Potency,[1],inactive
same,Potency,[2],inactive
same,Potency,[3],inactive
same,Potency,[4],16.9 µM (active)
same,Potency,[5],9.52 µM (active)
same,Potency,[6],inactive
same,Potency,[7],inactive
same,Z-AUC,[8],-0.578 (inactive)
same,Z-AUC,[8]; [22],-0.277
same,Z-AUC,[8]; measured here: PEO4 Z-AUC,-0.614
Cc1c(C(=O)N(C)C2CCCCC2)sc2nc3ccc(N)cc3n12,Potency,[1],inactive
COc1ccc2c(c1)CC[C@@H]1[C@@H]2CC[C@]2(C)[C@@H](NCCCCCCN3C(=O)C=CC3=O)CC[C@@H]12,Potency,[1],inactive
same,Potency,[2],inactive
same,Potency,[3],inactive
same,Potency,[9],13.2 µM (active)
same,Potency,[6],inactive
same,Potency,[7],inactive
same,Z-AUC,[8],0.11 (inactive)
same,Z-AUC,[8]; [22],0.00217
same,Z-AUC,[8]; measured here: PEO4 Z-AUC,0.205
c1ccc(COCCCc2cnc[nH]2)cc1,Potency,[1],inactive
Cc1nc2c(c(=O)[nH]1)CSCC2,Potency,[1],inactive
Clc1ccc(-c2nc3sccn3c2/C=N/OCc2ccc(Cl)c(Cl)c2)cc1,Potency,[10],20 µM [inhibitor] (active)
same,outcome,[11],inactive
same,activation,[12],-9.11% (inactive)
same,activation,[13],2.87% (inactive)
same,outcome,[14],inactive
same,outcome,[15],inactive
same,outcome,[16],inactive
same,Potency,[17],24.3 µM (active)
same,activation,[18],3.66% (inactive)
same,Potency,[19],50.1 µM (active)
same,Potency,[1],inactive
same,Potency,[2],inactive
same,Potency,[3],inactive
same,Potency,[9],inactive
same,Potency,[20],inactive
same,Potency,[6],inactive
same,Potency,[7],inactive
same,Z-AUC,[8],1.14 (inactive)
same,Z-AUC,[8]; [22],1.09
same,Z-AUC,[8]; measured here: PEO4 Z-AUC,1.23
same,max response,[21],6.54% (inactive)
